The nature of assay [1]: TOX21_p53_BLA_p3_viability: Viability Assessment in the Tox21 HCT-116 p53 Agonism Beta-lactamase Assay, Phase 3 (AID 2283593).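 Note: cells exposed to compound for 16 h before reading.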 Put shortly: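 Cellular ATP was quantified by CellTiter-Glo luminescence, read after 30 min at room temperature. Beforehand, HCT116 cells (4000/well) received compound 5 h post-seeding, 217-fold diluted from DMSO, then incubated 16 h at 37C.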
The target of assay [2] is Cellular tumor antigen p53 (Homo sapiens) (UniProt P04637). The assay can be described thus: TOX21_p53_BLA_p3_ratio: Tox21 HCT-116 p53 Agonism Beta-lactamase Assay, Ratio, Phase 3 (AID 2283596). A digest of the protocol: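 HCT116 p53-bla cells (4000/well) given compound in DMSO (217-fold dilution) after 5 h, incubated 16 h at 37C. CCF4-AM substrate 2 h at room temperature; 460/530 nm emission ratio, gain fitted against DMSO.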

Assay [3] in a line: TOX21_p53_BLA_p4_viability: Viability Assessment in the Tox21 HCT-116 p53 Agonism Beta-lactamase Assay, Phase 4 (AID 2283597).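 Note: hits lower the luminescence signal meaning cytotoxicity.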 Put shortly:
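Luminescent ATP readout (CellTiter-Glo, 30 min, room temperature) in the same wells as the p53 bla ratio. HCT116 cells were treated for 16 h at 37C with DMSO-dissolved compounds.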

The target of assay [4] is Cellular tumor antigen p53 (Homo sapiens) (UniProt P04637). The assay can be described thus: TOX21_p53_BLA_p5_ratio: Tox21 HCT-116 p53 Agonism Beta-lactamase Assay, Ratio, Phase 5 (AID 2283599). Put shortly:
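Beta-lactamase reporter ratio (blue 460 nm over green 530 nm, 405 nm excitation) after 2 h CCF4-AM loading, in HCT-116 cells exposed 16 h at 37 C to compounds pinned at 217-fold dilution. Increases relative to DMSO baseline scored.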

Assay [5] in a line: TOX21_p53_BLA_p5_viability: Viability Assessment in the Tox21 HCT-116 p53 Agonism Beta-lactamase Assay, Phase 5 (AID 2283600). Put shortly:
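Seeded cells (4000/well) settle 5 h before compound addition. Plates then incubate 16 h at 37C, receive FRET substrate for 2 h, and finally CellTiter-Glo, with luminescence measured after a 30 min room-temperature incubation.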

The target of assay [6] is Cellular tumor antigen p53 (Homo sapiens) (UniProt P04637). Briefly: TOX21_p53_BLA_p4_ratio: Tox21 HCT-116 p53 Agonism Beta-lactamase Assay, Ratio, Phase 4 (AID 2283601). Put shortly:
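Signal is the blue/green (460nm/530nm) ratio of cleaved versus uncleaved CCF4-AM substrate, read after 2 h substrate loading. Cells were HCT116 carrying the p53-responsive beta-lactamase reporter, dosed 16 h at 37C, 5% CO2; CellTiter-Glo measured in parallel.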

Assay [7] is described as follows: Tanguay_ZF_120hpf_MORT_legacy: (Legacy) Oregon State University Tanguay Lab 120 Hour Post-fertilization zebrafish Assay for Mortality (AID 2283633).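 For AC50: fitted as increase in binary mortality versus DMSO negative control.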 Put shortly:
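Single dechorionated Tropical 5D embryos were held with test chemical (0.64% DMSO final) from 6 to 120 hpf at 28C under foil. Deaths at 24 or 120 hpf were recorded as binary calls, analysed for increase over DMSO controls.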

The nature of assay [8]: Tanguay_ZF_120hpf_YSE_legacy: (Legacy) Oregon State University Tanguay Lab 120 Hour Post-fertilization zebrafish Assay for Yolk Sac Edema (AID 2283634). A digest of the protocol:
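Single dechorionated embryos were held in sealed plates at 28C with test chemical (0.64% DMSO final) from 6 hpf until 120 hpf. Edema of the yolk sac was then recorded as a binary endpoint; non-mortality endpoints were skipped for dead embryos.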

Assay [9] can be described thus: Tanguay_ZF_120hpf_AXIS_legacy: (Legacy) Oregon State University Tanguay Lab 120 Hour Post-fertilization zebrafish Assay for Body Axis Malformation (AID 2283635).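 For AC50: potency for an increased fraction of larvae scored with body axis malformation.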 A digest of the protocol: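 Each dechorionated embryo was exposed alone from 6 hpf, with DMSO at 0.64% (vol/vol) and trimethyltin chloride 5 uM as positive control. Axis malformation was recorded at 120 hpf unless the embryo had died.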

Assay [10] is described as follows: Tanguay_ZF_120hpf_EYE_legacy: (Legacy) Oregon State University Tanguay Lab 120 Hour Post-fertilization zebrafish Assay for Eye Malformation (AID 2283636). A digest of the protocol: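 Read-out is binary presence or absence of eye malformation, scored by brightfield microscopy at 120 hpf. Single larvae were exposed from 6 hpf in embryo medium containing 0.64% DMSO, with DMSO as baseline.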

The nature of assay [11]: Tanguay_ZF_120hpf_SNOU_legacy: (Legacy) Oregon State University Tanguay Lab 120 Hour Post-fertilization zebrafish Assay for Snout Malformation (AID 2283637). Put shortly: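 Snout malformation read as a yes/no call on brightfield images of 120 hpf larvae (Tropical 5D strain). Static exposure began at 6 hpf on dechorionated embryos in 0.64% DMSO, with gain of signal analysed versus DMSO controls.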

Assay [12] in a line: Tanguay_ZF_120hpf_JAW_legacy: (Legacy) Oregon State University Tanguay Lab 120 Hour Post-fertilization zebrafish Assay for Jaw Malformation (AID 2283638).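 For AC50: active means more embryos with jaw malformation than DMSO controls.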 A digest of the protocol: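 Wild-type 5D embryos, chorion removed at 4 hpf, dosed singly from 6 hpf; 28C static, sealed, foil-covered, to 120 hpf. Endpoint: jaw defect yes/no (brightfield); mortality excludes scoring.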
The nature of assay [13]: Tanguay_ZF_120hpf_OTIC_legacy: (Legacy) Oregon State University Tanguay Lab 120 Hour Post-fertilization zebrafish Assay for Otic Vesicle Malformation (AID 2283639). A digest of the protocol: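 Tropical 5D wild-type zebrafish embryos were exposed statically in sealed, foil-covered plates at 28C until 120 hpf, with 0.64% (vol/vol) DMSO final. Otic vesicle malformation was scored present/absent by brightfield microscopy, with DMSO as baseline.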

Assay [14] is described as follows: Tanguay_ZF_120hpf_BRAI_legacy: (Legacy) Oregon State University Tanguay Lab 120 Hour Post-fertilization zebrafish Assay for Brain Malformation (AID 2283641). Put shortly:
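Static exposure of staged wild-type embryos until 120 hpf, kept at 28C with light excluded and final DMSO of 0.64% (vol/vol). Presence or absence of brain malformation was noted under brightfield; mortality precluded scoring.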

A short description of assay [15]: Tanguay_ZF_120hpf_PFIN_legacy: (Legacy) Oregon State University Tanguay Lab 120 Hour Post-fertilization zebrafish Assay for Pectoral Fin Malformation (AID 2283648).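 Note: each larva judged yes or no for fin defect by brightfield with dead larvae skipped.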 Put shortly:
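5D WT zebrafish; pronase dechorionation 4 hpf; 1 embryo/well at 6 hpf; static exposure to 120 hpf, 28C, sealed, foil-covered; final DMSO 0.64% v/v; 5 uM trimethyltin chloride positive control; fin defect scored yes/no.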

The nature of assay [16]: Tanguay_ZF_120hpf_CFIN_legacy: (Legacy) Oregon State University Tanguay Lab 120 Hour Post-fertilization zebrafish Assay for Caudal Fin Malformation (AID 2283649). Put shortly:
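Single dechorionated 5D wild-type embryos are dosed at 6 hpf (final DMSO 0.64%) and held statically at 28C. Caudal fin malformation is recorded as present or absent at 120 hpf under brightfield, excluding dead embryos.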

Assay [17] is described as follows: Tanguay_ZF_120hpf_PIG_legacy: (Legacy) Oregon State University Tanguay Lab 120 Hour Post-fertilization zebrafish Assay for Pigmentation Malformation (AID 2283650). A digest of the protocol: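 Pronase dechorionation at 4 hpf; embryos plated at 6 hpf, one per well; static exposure, sealed and foil-covered, 28C, to 120 hpf; pigmentation read by brightfield, binary; DMSO 0.64% baseline, 5uM trimethyltin chloride positive control.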

Assay [18] can be described thus: Tanguay_ZF_120hpf_CIRC_legacy: (Legacy) Oregon State University Tanguay Lab 120 Hour Post-fertilization zebrafish Assay for Circulatory Malformation (AID 2283651). A digest of the protocol:
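Tropical 5D wild-type embryos, dechorionated with pronase at 4 hpf, were placed singly in wells at 6 hpf and exposed statically at 28C to 120 hpf (0.64% DMSO final). Circulatory malformation was scored present/absent by brightfield microscopy.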

A short description of assay [19]: Tanguay_ZF_120hpf_PE_legacy: (Legacy) Oregon State University Tanguay Lab 120 Hour Post-fertilization zebrafish Assay for Pericardial Edema (AID 2283640).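 For AC50: potency for increased incidence of pericardial edema versus DMSO baseline.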 Put shortly: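 Zebrafish larvae are exposed from early development to 120 hpf at 28C, with 0.64% DMSO final. Each surviving larva receives a yes/no pericardial edema call by brightfield imaging, analysed relative to the DMSO baseline.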

Assay [20] in a line: Tanguay_ZF_120hpf_SOMI_legacy: (Legacy) Oregon State University Tanguay Lab 120 Hour Post-fertilization zebrafish Assay for Somite Malformation (AID 2283647). Put shortly:
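Somitogenesis defects are recorded as binary calls in whole larvae at 120 hpf after continuous static chemical exposure starting at 6 hpf in dechorionated 5D embryos. DMSO serves as negative control and baseline.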

Each structure is given as a SMILES string. Records with an inconclusive call do not appear. Active and inactive are the calls of the source. Rule for the calls: active = hit-call score of the fitted dose curve at least 0.9, where 1 is the maximum; inconclusive = response in the unintended direction; inactive = score below 0.9.

Chain of Cellular tumor antigen p53 (Homo sapiens) (P04637 whole entry, looked up): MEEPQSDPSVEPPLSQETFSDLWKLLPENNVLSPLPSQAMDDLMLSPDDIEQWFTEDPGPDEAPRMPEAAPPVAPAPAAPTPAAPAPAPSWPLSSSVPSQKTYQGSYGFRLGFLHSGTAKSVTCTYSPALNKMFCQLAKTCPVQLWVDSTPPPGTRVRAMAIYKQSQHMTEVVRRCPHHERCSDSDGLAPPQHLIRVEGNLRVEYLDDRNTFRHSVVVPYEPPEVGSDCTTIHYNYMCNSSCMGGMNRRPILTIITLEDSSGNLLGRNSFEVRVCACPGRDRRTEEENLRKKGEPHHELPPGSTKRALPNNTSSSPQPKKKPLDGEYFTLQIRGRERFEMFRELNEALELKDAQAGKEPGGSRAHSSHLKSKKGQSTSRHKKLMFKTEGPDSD

On to `CCCCCCCCOC(=O)c1cc(O)c(O)c(O)c1`, for which the AC50 (in general, the concentration at which the activity in the assay is half-maximal) is 67.9 µM (active) in assay [1]; 36.8 µM (active) in [2]; 32.9 µM (active) in [3]; 63.3 µM (active) in assay [4]; 42.6 µM (active) in [5]; 62.6 µM (active) in assay [6]. Moreover, the AC50 in assay [7] was 8.13 µM (active). Besides, the result in [8], in assay [9], in [10], in assay [11], in assay [12] and in assay [13] was inactive. Moreover, the compound was called inactive in [14], in [15], in assay [16], in assay [17] and in assay [18].
`COc1cc(C(=O)NC2CCN(C)CC2)ccc1Nc1ncc2c(n1)N(C1CCCC1)CC(F)(F)C(=O)N2C`: the AC50 in assay [1] was 55.2 µM (active); in [2], 70.1 µM (active); in [3], 42.9 µM (active); in [4], 0.00396 µM (active); in assay [5] it was 68.8 µM (active); in assay [6], 0.00404 µM (active). For the same compound, the AC50 in assay [7] is 24.4 µM (active); in assay [9] it was 9.69 µM (active); in [10] it was 10.1 µM (active); in assay [11], 10.1 µM (active); in assay [12], 34.6 µM (active); in [19], 35.6 µM (active). The AC50 in assay [14] is 12.3 µM (active). For the same compound, the outcome in assay [8], in assay [13], in [15], in assay [16] and in [17] was inactive.
With `O=C1O[C@H]([C@@H](O)CO)C(O)=C1O`, the result in assay [1], in assay [2], in assay [3], in assay [4], in assay [5] and in [6] was inactive. Moreover, the outcome in assay [7], in assay [9], in assay [10], in [11], in [14] and in assay [15] was inactive. Moreover, the result in assay [16], in assay [17] and in [18] was inactive.
Consider `CC(C)(C)c1csc(-c2cc3cc(OCc4ccccc4CC(=O)O)ccc3o2)n1`, for which the AC50 is 46.1 µM (active) in [1]; 27.9 µM (active) in assay [2]; 46.1 µM (active) in assay [3]; 47 µM (active) in assay [4]; 49.9 µM (active) in assay [6]; 25.9 µM (active) in [7]. Besides, the call in [5], in [8], in [9], in [10], in [12] and in [13] was inactive. For the same compound, the call in [14], in [20], in assay [15] and in assay [18] was inactive.
Consider `CN(C)C(=O)C1(N2CCCCC2)CCN(CC[C@@]2(c3ccc(Cl)c(Cl)c3)CN(C(=O)c3ccccc3)CCO2)CC1`, for which the AC50 in [1] is 70.5 µM (active); in assay [2], 82.3 µM (active); in assay [3], 34 µM (active); in assay [4] it was 82 µM (active); in [5], 74.6 µM (active); in assay [6] it was 48.5 µM (active). Also, the AC50 in [7] was 16.4 µM (active). Also, the compound was classed as inactive in assay [9], in assay [10], in assay [11], in assay [12], in assay [13] and in assay [19]. Besides, the call in assay [14], in assay [15], in assay [16], in assay [17] and in assay [18] was inactive.
Take `CCCOC(=O)c1cc(O)c(O)c(O)c1`: the call in assay [1], in [2], in [3], in assay [4], in [5] and in assay [6] was inactive. Besides, the compound was classed as inactive in [7], in assay [8], in [9], in assay [10], in assay [11] and in assay [12]. For the same compound, the compound was called inactive in assay [13], in assay [19], in assay [14], in assay [20], in assay [15] and in [17]. Further, in assay [18], the compound was called inactive.

The values above are taken from PubChem BioAssay (EPA / NIEHS).
